Test results reported in PubChem BioAssay AID463190 (Sanford-Burnham Center for Chemical Genomics, 2010).
About 7,300 (2.2%) of roughly 330,000 compounds were called active. This is one part of a sample in which actives are shown more often than they occur.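 Rule for the calls: active = inhibition of at least 40%; inactive = the rest.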

experiment: growth inhibition of tim10-1 ts yeast – luminescence, uHTS, primary screen (AID 463190);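 note: mutant grown at 25 °C; 0% = DMSO wells with yeast and 100% = wells holding no yeast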; settings: S. cerevisiae tim10-1 ts strain growth, BacTiter-Glo, 24 h; at 20 µM; hits give high values

inhibition, active:
O=C1C=CC(=O)N1c1ccc(N2CCCCC2)cc1 93%
O=C(/C=C/Sc1ncn[nH]1)c1ccc(Cl)cc1 61.4%
C=CCCC(=O)Nc1nc(C)c(-c2csc(Nc3ccc(Cl)cc3)n2)s1 41.2%
Cc1ccc(-c2csc(NC(=O)C3=COCCO3)n2)cc1C 40.5%
O=S(=O)(Nc1ccc(O)c2ccccc12)c1ccc(OC(F)(F)F)cc1 42.5%
COc1ccc(Cn2c(-c3ccc(Cl)cc3)c[n+]3ccccc23)cc1 48.6%
Cn1c(C(=O)OC(C(=O)NC2CCCCC2)c2ccccn2)cc2sccc21 (stereo unspecified) 40.4%
Nc1ccc(-c2nnc(-c3ccc(-c4ccccc4)cc3)o2)cc1 45.9%
O=C(Oc1c(-c2ccco2)oc2ccccc2c1=O)c1cccnc1 45.4%
Cc1ccc(Oc2cnn(-c3ccccc3)c(=O)c2Br)cc1 42.1%
O=C(Nc1nnc(SCc2c(Cl)cccc2Cl)s1)C1CCCO1 (stereo unspecified) 42.5%
COc1ccc2c(c1)C(NS(=O)(=O)OCC(Cl)(Cl)Cl)CCC2 (stereo unspecified) 45.1%
O=C(C(=O)N1CCc2ccccc2C1)c1c[nH]c2ccccc12 40.7%
CSc1ccc(S(=O)(=O)NC2CCCCC2)cc1 45.6%
OC(CNCC1CCCO1)Cn1c2ccc(Br)cc2c2cc(Br)ccc21 (stereo unspecified) 45.7%
CCc1nc2ccc(C(=O)N3CCN(c4cccc(Cl)c4)CC3)cc2nc1CC 52.2%
COc1cc(N=Cc2c(O)[nH]c3ccccc23)cc(OC)c1OC 44%
CC(NC(=S)Nc1ccccc1)C1COc2ccccc2O1 (stereo unspecified) 44.1%
COc1ccc(/C(N)=N/OC(=O)Cc2ccccc2)cc1 46.5%
CC1CCc2sc3nc(N4CCN(CCO)CC4)n4ncnc4c3c2C1 (stereo unspecified) 40.6%

inhibition, inactive:
Nc1ccccc1/C=N\N=C/c1ccccc1N 7.02%
CCOc1ccc(CCNC(=O)C2=C(C)C(=O)OC23CCC(C)CC3)cc1OCC (stereo unspecified) 19.9%
COC(=O)c1ccccc1NC(=O)Cc1ccccc1OC 10.2%
O=C(O)CCCCCCCCc1cn(CN2C(=O)c3ccccc3C2=O)nn1 -13.2%
O=S(=O)(/C=C/c1ccccc1)N1CCNCC1 7.28%
CCOc1ccc(NC(=O)CN(C)C(=O)Cn2c(=O)cnc3ccccc32)cc1OCC -8.6%
COc1cc(Cl)c(C)cc1NC(=O)CSc1nnc(-c2cccnc2)n1Cc1ccco1 22.4%
CC(=O)c1ccc(NC(=O)c2ccc3c(Cl)c4c(nc3c2)CCCC4)cc1 13.3%
CCOC(=O)c1ccc(NNC(C)=O)c([N+](=O)[O-])c1 9.84%
C/C(=N\OC(=O)c1ccccc1)c1c(C)nc2cc(C)ccn12 5.99%
CC1(C)CC(=O)C(C=NCCN2CCN(C(=S)Nc3cccc(Cl)c3)CC2)=C(O)C1 6.34%
O=C(NCCN1C(=O)S/C(=C\c2cccnc2)C1=O)c1ccc(S(=O)(=O)N2CCCC2)cc1 18.6%
Cc1cc(C)c2c(n1)sc1c(=O)n(-c3ccccc3)c(=O)[nH]c12 4.48%
O=C(CSc1ccc(C(F)(F)F)cc1[N+](=O)[O-])NCCOc1ccccc1 8.09%
Cn1cccc1C(=O)OCC(=O)NCCc1ccccc1 -4.06%
O=[N+]([O-])/C=C/c1ccc2c(ccn2Cc2ccccc2)c1 -97.4%
Cc1cc(C)n2nc(CNS(=O)(=O)c3c(F)c(F)c(F)c(F)c3F)nc2n1 3.29%
CCCC1CCC(=NNC(=S)NCCc2ccccc2)CC1 (stereo unspecified) -25.5%
CCOC(=O)C1CCN(CCC(=O)Nc2cccc(C)c2)CC1 11.5%
CC(=O)NC(Cc1ccccc1)C(=O)NC1CCN(c2ncccc2[N+](=O)[O-])CC1 (stereo unspecified) 10.4%
O=C(Nc1cccc(Cl)c1)C1CCCN(c2cnccn2)C1 (stereo unspecified) -8.48%
Cc1cc(C(=O)OCC(=O)Nc2ccc(F)c(F)c2)c(C)o1 -15.7%
S=C(Nc1cccc(Cl)c1)Nc1ccc2c(c1)OCCO2 32.9%
CCN=C1S/C(=C\c2cc(Br)ccc2OCC(=O)OCC)C(=O)N1CC 25.5%
COc1nc(NCc2ccc(Cl)cc2)nc(OC)n1 6.89%
Cc1ccc(-c2csc(NCCc3nc4cc(Cl)c(Cl)cc4n3CCOCCO)n2)cc1 33.4%
CCOC12CC(C)(C)CC(C)(CC3=C1C(=O)CC(C)(C)C3)C2 (stereo unspecified) 17.6%
Cc1nc([N+](=O)[O-])nn1C12CC3CC(CC(Br)(C3)C1)C2 27%
O=C(CSc1ccc(-c2ccco2)nn1)Nc1cccc(F)c1 3.73%
CCCCCCOc1ccc(OC(=O)c2cccnc2)cc1 7.23%
Cc1ccccc1OCC(=O)NNC(=O)c1ccc(-n2cncn2)c([N+](=O)[O-])c1 -11%
CC(CCN1CCN=C1N(C)C)c1ccccc1 (stereo unspecified) -14.7%
O=C(NCc1ccc(Cl)cc1)NCc1ccc(Cl)cc1 -35.2%
COC(=O)c1c(C(=O)OC)c2n(c1C)CCS2 -20.7%
CC(C)(C)c1cnnn1-c1ccc([N+](=O)[O-])cc1 12%
COC(=O)Cc1ccc(NC(=S)NCc2ccccc2)cc1 21.8%
O=C(COc1ccccc1)Nc1ccc(F)cc1 12.1%
C/C(=N/NC(=S)Nc1ccccc1)c1ccc2c(c1)OCO2 36.6%
Cc1ccc(NC(=O)CCC(=O)N2CCC(c3ccccc3)=N2)cc1S(=O)(=O)N1CCCCC1 -15.3%
COc1ccccc1OCCNCC(O)COc1cccc2[nH]c3ccccc3c12 (stereo unspecified) 22.3%
Cc1ccccc1C1=N/C(=C/c2cccnc2)C(=O)O1 31.3%
Cc1ccccc1CN1CCC(C(=O)Nc2ccc(Oc3cccnc3)cc2)CC1 8.05%
Cc1nn(-c2ccccc2)c(Cl)c1/C=C/C(=O)c1ccc(O)cc1 0.354%
CCC(C)(C)NC(=O)C(c1ccc(OC)cc1)N(C(=O)CCC(=O)Nc1cc(C)on1)c1ccc(OC)cc1OC (stereo unspecified) 6.97%
NC(=O)CC[C@@H]1NC(=O)[C@H](CO)NC(=O)c2cc([N+](=O)[O-])cc(I)c2NCC[C@@H](C(N)=O)NC1=O -26.8%
CCc1[nH]nc(C(=O)N2CCCC(CO)(Cc3ccc(F)cc3F)C2)c1C (stereo unspecified) 24.1%
CCOC(=O)c1nnn(-c2nonc2-n2cccc2)c1CN1CCC(C(=O)OCC)CC1 31.9%
COc1ccc(C(=O)OCC(=O)c2ccc(Cl)s2)c(OC)c1OC 6.36%
COC(=O)c1c(NC(=O)C(=O)N2CCCCC2)sc2c1CC(C)(C)OC2 8.07%
Cc1c(C(=O)NCCN2CCOCC2)sc2nc(-c3ccc(F)cc3)cn12 4.04%
CCc1ccc(S(=O)(=O)N/N=C\c2ccc([N+](=O)[O-])o2)cc1 30.4%
Cc1ccccc1Nc1nc(N)nc(COC(=O)CCC(=O)c2ccc(F)cc2)n1 15.1%
CCOC(=O)c1csc(CCNC(=O)c2oc3c(Cl)cc(C)cc3c2C)n1 19.2%
COc1ccccc1C(=O)NNC(=O)c1ccc(NC(=O)c2ccccc2)cc1 -9.84%
CC(C)Cc1nnc(NC(=O)CN2C(=O)NC3(CCCCC3)C2=O)s1 -6.92%
COc1ccc(-n2c(SCC(=O)NCc3ccco3)nnc2-c2c[nH]c3ccccc23)cc1 7.58%
COC(=O)c1cc2c(N)c(C(=O)c3ccc(Cl)cc3)sc2nc1C(OC)OC 10.6%
C/C(=N/O)c1ccc(N2C(=O)C3C4C=CC(C3C2=O)C2C3C(=O)N(c5ccc(/C(C)=N/O)cc5)C(=O)C3C42)cc1 (stereo unspecified) 6.62%
O=C(CCC1CCCCC1)Nc1cc(C(F)(F)F)ccc1N1CCOCC1 27.5%
CCCCN(C)CCNC(=O)C1CCCN(S(=O)(=O)c2cccc3nsnc23)C1 (stereo unspecified) 8.01%
Cc1[nH]n(-c2ccccc2)c(=O)c1CCOC(=O)c1ccc(C(F)(F)F)cc1 16.7%
O=C(NCCc1ccccc1)C1CCC(Cn2c(=O)c3ccccc3n(Cc3cccnc3)c2=O)CC1 (stereo unspecified) 15.4%
COc1ccc(C(=O)NC2(C(F)(F)F)NC(=O)N(CCCc3ccccc3)C2=O)c(OC)c1OC (stereo unspecified) 22.9%
CC(C)(C)c1ccc(C(=O)NCc2nnc(SCC(=O)N3CCCc4ccccc43)n2-c2ccccc2)cc1 1.45%
O=C(Nc1ccncc1)Nc1ccc(F)cc1 -16.8%
COc1ccc(OC)c(S(=O)(=O)N2CCCC(C(=O)N3CCC(C(N)=O)CC3)C2)c1 (stereo unspecified) -23.6%
CN(C)CCCCCN(C)Cc1cc2ccccc2o1 18.5%
CCOC(=O)c1cn(CC)c2cc(F)c(F)cc2c1=O -8.23%
N#CCc1ccc(OC(=O)c2cccnc2)cc1 19.6%
NC(=O)NC(CC(=O)NNC(=O)c1ccccn1)c1ccc(Cl)cc1 (stereo unspecified) 8.52%
Cc1cccc(NC(=S)NCCN(C2CCCCC2)C2CCCC2)c1 28.1%
CCN(CC)c1ccc(C(=O)NNC(=O)CCc2nc3ccccc3c(=O)[nH]2)cc1 10.1%
CCS(=O)(=O)N1CCC(N2CCN(c3ccccc3)CC2)CC1 4.85%
COc1cccc(CNCc2ccc3c(c2)OCO3)c1 -13%
CN(CC(=O)Nc1ccc(F)cc1)C(=O)c1ccc(-c2ccc(Cl)cc2)o1 21.8%
CC(C)c1nc(SCC(=O)Nc2cccc(C(=O)O)c2)c2c3c(sc2n1)CCCC3 10.1%
